Assay results from PubChem BioAssay AID1159580 (chemical genetic matrix, 2015).
Several values for one entry are separate records, joined by “and”; a condition that tells them apart may be missing. Equal values may be shown once. Among all 5,500 compounds or so, about 2,000 (36%) were called active. Another 18% or so got no clear call; they are omitted. Cut-off read from the data, not from the text of the source: active = normalized growth mostly below about 0.91 (no sharp cut-off); inconclusive = no clear call, values can overlap the other calls; inactive = mostly above about 0.92. Some of the results follow.

Test: chemical genetic growth profiling, strain panel (AID 1159580);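 note: tested at 20 µM; growth read once vehicle control cultures reached saturation at 30 °C; 1 = growth at the plate median or of vehicle wells; lower values mean less growth of the strain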
Conditions: S. cerevisiae deletion strains, growth OD

Measured: normalized growth

CCOC([O-])=Nc1c[n+](N2CCOCC2)no1
inactive: locus YAL013W, strain DEP1, active compounds read low 1.01 | locus YAL021C, strain ccr4, active compounds read low 0.994 | locus YAL026C, strain drs2, active compounds read low 0.999 | locus YAL030W, strain snc1, active compounds read low 0.991 | locus YBL061C, strain skt5, active compounds read low 0.997 | locus YBR009C, strain hhf1, active compounds read low 0.997 | locus YBR021W, strain FUR4, active compounds read low 1.03 | locus YBR023C, strain chs3, active compounds read low 0.986 | locus YBR171W, strain sec66, active compounds read low 1 | locus YBR229C, strain ROT2, active compounds read low 1.01 | locus YBR231C, strain swc5, active compounds read low 0.997 | locus YBR279W, strain paf1, active compounds read low 1.01 | locus YCL011C, strain gbp2, active compounds read low 0.996 | locus YCL016C, strain dcc1, active compounds read low 0.978 | locus YCL029C, strain bik1, active compounds read low 0.991 | locus YCL061C, strain MRC1, active compounds read low 0.998 | locus YCL069W, strain vba3, active compounds read low 0.996 | locus YCR088W, strain abp1, active compounds read low 0.999 | locus YDL005C, strain med2, active compounds read low 0.993 | locus YDL035C, strain GPR1, active compounds read low 1.03 | locus YDL040C, strain nat1, active compounds read low 1 | locus YDL074C, strain BRE1, active compounds read low 1.04 | locus YDL101C, strain DUN1, active compounds read low 1.02 | locus YDL134C, strain PPH21, active compounds read low 1.01 | locus YDL185W, strain tfp1, active compounds read low 0.984 | locus YDL192W, strain arf1, active compounds read low 0.998 | locus YDR001C, strain nth1, active compounds read low 0.993 | locus YDR069C, strain doa4, active compounds read low 1 | locus YDR101C, strain arx1, active compounds read low 0.972 | locus YDR137W, strain rgp1, active compounds read low 1.01 | locus YDR150W, strain NUM1, active compounds read low 1.02 | locus YDR159W, strain sac3, active compounds read low 0.993 | locus YDR162C, strain NBP2, active compounds read low 1.01 | locus YDR195W, strain ref2 1 | locus YDR297W, strain sur2, active compounds read low 1 | locus YDR318W, strain mcm21, active compounds read low 0.99 | locus YDR334W, strain swr1, active compounds read low 0.984 | locus YDR335W, strain msn5, active compounds read low 0.991 | locus YDR388W, active compounds read low 0.997 | locus YDR392W, strain spt3, active compounds read low 0.927 | locus YDR502C, strain sam2, active compounds read low 0.988 | locus YEL003W, strain gim4, active compounds read low 1 | locus YEL037C, strain rad23, active compounds read low 0.993 | locus YEL061C, strain CIN8 (second series), active compounds read low 1 | locus YEL061C, strain CIN8, active compounds read low 1.01 | locus YER015W, strain faa2, active compounds read low 0.979 | locus YER016W, strain bim1, active compounds read low 1.01 | locus YER110C, active compounds read low 0.984 | locus YER111C, strain swi4, active compounds read low 0.979 | locus YER155C, strain BEM2 (second series), active compounds read low 0.984 | locus YER155C, strain BEM2, active compounds read low 1 | locus YER167W, strain BCK2, active compounds read low 1.01 | locus YFR010W, strain ubp6, active compounds read low 0.986 | locus YGL078C, strain dbp3, active compounds read low 0.987 | locus YGL086W, strain mad1, active compounds read low 1 | locus YGL167C, strain pmr1, active compounds read low 1 | locus YGL173C, strain kem1, active compounds read low 0.994 | locus YGL227W, strain vid30, active compounds read low 0.993 | locus YGL240W, strain doc1, active compounds read low 1.01 | locus YGL248W, strain PDE1, active compounds read low 1.01 | locus YGL253W, strain hxk2, active compounds read low 0.993 | locus YGR078C, strain PAC10, active compounds read low 1 | locus YGR135W, strain pre9, active compounds read low 0.986 | locus YGR229C, strain SMI1, active compounds read low 1.02 | locus YGR252W, strain gcn5, active compounds read low 1.01 | locus YHR013C, strain ard1, active compounds read low 0.985 | locus YHR027C, strain rpn1, active compounds read low 0.987 | locus YHR030C, strain SLT2, active compounds read low 1.01 and 1.02 | locus YHR079C, strain IRE1 (second series), active compounds read low 1 | locus YHR079C, strain IRE1, active compounds read low 1.03 | locus YHR094C, strain hxt1, active compounds read low 0.998 | locus YHR129C, strain ARP1, active compounds read low 1.01 | locus YHR142W, strain chs7, active compounds read low 0.992 | locus YHR200W, strain rpn10, active compounds read low 0.995 | locus YIL066C, strain RNR3, active compounds read low 1.01 | locus YIL073C, strain SPO22, active compounds read low 0.973 | locus YIL125W, strain kgd1, active compounds read low 1 | locus YIR030C, strain dcg1, active compounds read low 0.992 | locus YJL092W, strain hpr5, active compounds read low 0.992 | locus YJL095W, strain BCK1 (second series), active compounds read low 0.994 | locus YJL095W, strain BCK1, active compounds read low 1 and 1.03 | locus YJL115W, strain asf1, active compounds read low 0.982 | locus YJL129C, strain trk1, active compounds read low 0.997 | locus YJL134W, strain LCB3, active compounds read low 1.01 | locus YJL154C, strain vps35, active compounds read low 0.99 | locus YJL164C, strain tpk1, active compounds read low 0.989 | locus YJL166W, strain qcr8, active compounds read low 0.991 | locus YJL168C, strain set2, active compounds read low 1 | locus YJL187C, strain SWE1 (second series), active compounds read low 1.01 | locus YJL187C, strain SWE1, active compounds read low 1.01 | locus YJR043C, strain POL32, active compounds read low 0.989 | locus YJR066W, strain TOR1, active compounds read low 0.997
